# Screening data from PubChem.
# G9a block – inhibitors of human histone lysine methyltransferase G9a. G9a H3K9 monomethylation, AlphaScreen, 2 h. Potency, µM (series often up to 102 µM), for inactives: at the top dose activity, negative = inhibition, hits mostly inhibitors. 350,000 compounds, 8.8% hits; note: potency is the fitted concentration of half-maximal effect; % is set by controls: 0 for no effect and ±100 for the full control effect; nearly all actives have a fitted effect of over 75% in size
#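 Methyltransferase reactions run at room temperature for 2 h (20 nM enzyme, 500 nM biotin-H3K9 peptide, 20 uM SAM) after a 15 min compound preincubation; product detected by AlphaScreen beads and anti-H3K9me1 antibody.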
# HP1b chromo inh – inhibitors of HP1-beta chromodomain binding to methylated histone tails; P83916; AlphaScreen HP1-beta / biotin-H3K9me3 peptide binding; Potency, µM (titrated, usually from 114 µM), inactives show at the top dose activity change, negative = inhibition, actives largely listed as inhibitors; 390,000 compounds, 0.56% hits; note: potency is the fitted concentration of half-maximal effect; nearly all actives have a fitted effect of over 70% in size
#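 Compound inhibition of the preformed complex between 50 nM HP1-beta and 50 nM biotinylated H3K9me3 peptide was read by AlphaScreen. Buffer was PBS pH 7.4 with 0.01% Tween-20. Incubations ran 30 min at room temperature, with 10 ug/mL donor/acceptor beads.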
# JMJD2A Tudor – blocks the human JMJD2A Tudor domain. Potency, µM (highest dose often 114 µM), for inactives: at the highest dose activity change, negative = inhibition, usual class: inhibitors. AlphaScreen JMJD2A-Tudor / H3K4me3 peptide binding. 390,000 compounds, 4.4% hits. O75164; note: potency is the fitted concentration of half-maximal effect; % is set by controls: 0 for no effect and ±100 for the full control effect; nearly all actives have a fitted effect of over 50% in size
# BAZ2B block – inhibitors of human BAZ2B bromodomain. Q9UIF8. AlphaScreen BAZ2B-H3K14Ac peptide displacement. Potency, µM (titrated, usually from 114 µM), inactives show at the highest dose activity change, negative = inhibition, usual class: inhibitors. 360,000 compounds, 4.4% hits; note: potency is the fitted concentration of half-maximal effect; % is set by controls: 0 for no effect and ±100 for the full control effect; nearly all actives have a fitted effect of over 60% in size
#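 In this displacement format the biotinylated H3(5-23) peptide acetylated at Lys14 serves as ligand at 50 nM, with BAZ2B at 50 nM in PBS pH 7.4 containing 0.01% Tween-20. Donor and acceptor beads are 10 ug/mL final.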
# CtBP-E1A inh – CtBP/E1A binding inhibition. 340,000 compounds, 0.49% hits. activity change, % (test concentration not listed). AID 651724. AlphaScreen GST-E1A/His-CtBP binding, 1536-well; stronger effect = lower value; in the data active = activity change below about -65%; inconclusive = mostly about -30% to -63%; note: % is set by controls: 0 for no effect and ±100 for the full control effect
#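 Protein mix (5X: 125 nM each GST-E1A, His-CtBP) was incubated with pinned compound 2 h at 37 deg C in dark, in 50 mM Tris pH 8.0 buffer with 300 mM NaCl. Glutathione donor and nickel acceptor beads followed; AlphaScreen signal read after 1 h.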
# Six1-Eya2 inh – inhibitors of human Six1/Eya2 interaction; Q15475+O00167; AlphaScreen GST-Six1/His-Eya2 binding, biochemical; stronger effect = lower value; activity change, % (no concentration beside the values); 360,000 compounds, 0.56% hits; AID 651725; in the data active = activity change below about -65%; inconclusive = mostly about -30% to -63%; note: % is set by controls: 0 for no effect and ±100 for the full control effect
# Target sequence (O00167 whole entry, looked up): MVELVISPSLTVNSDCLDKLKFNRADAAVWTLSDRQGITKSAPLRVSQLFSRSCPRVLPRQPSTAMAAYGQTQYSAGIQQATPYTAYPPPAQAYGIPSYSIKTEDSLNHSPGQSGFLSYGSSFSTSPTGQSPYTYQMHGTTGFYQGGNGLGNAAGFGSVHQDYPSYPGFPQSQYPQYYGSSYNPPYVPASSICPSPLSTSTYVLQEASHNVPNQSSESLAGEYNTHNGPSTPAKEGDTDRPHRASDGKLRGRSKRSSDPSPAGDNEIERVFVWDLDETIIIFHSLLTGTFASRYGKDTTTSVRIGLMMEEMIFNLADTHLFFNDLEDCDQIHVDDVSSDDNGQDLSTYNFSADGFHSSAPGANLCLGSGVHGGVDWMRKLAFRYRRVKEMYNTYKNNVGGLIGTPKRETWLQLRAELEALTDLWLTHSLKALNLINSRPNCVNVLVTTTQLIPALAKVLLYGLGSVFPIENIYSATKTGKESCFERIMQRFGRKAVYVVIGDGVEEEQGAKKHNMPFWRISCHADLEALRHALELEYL
# Target sequence (Q15475 whole entry, looked up): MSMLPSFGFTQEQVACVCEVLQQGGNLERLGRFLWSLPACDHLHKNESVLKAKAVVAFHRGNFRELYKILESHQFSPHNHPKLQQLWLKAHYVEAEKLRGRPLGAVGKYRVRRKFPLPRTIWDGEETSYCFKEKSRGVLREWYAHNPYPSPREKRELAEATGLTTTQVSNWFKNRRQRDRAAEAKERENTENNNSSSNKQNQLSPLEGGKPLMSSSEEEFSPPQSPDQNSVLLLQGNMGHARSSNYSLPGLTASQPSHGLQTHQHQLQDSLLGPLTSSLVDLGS
#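 Compounds are tested against tagged Six1 and Eya2 proteins bridged by glutathione donor and nickel acceptor beads; after a one-hour incubation at 37 °C without light, AlphaScreen emission is recorded.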
# Active calls of the source: *; u = inconclusive; x = no result shown; ! = repeats disagree; [ ] = remark or other dose. Rows were chosen to be rich in hits. Some 10% of all compounds tested hit in one or more screens of this group. Unless noted, calls come from the whole dose curve; as a rule, active = well fitted inhibition curve with a large enough effect; inconclusive = small, poorly fitted or top-dose-only effect; inactive = no such curve, though single readings can be large or run the other way.
SMILES,G9a block,HP1b chromo inh,JMJD2A Tudor,BAZ2B block,CtBP-E1A inh,Six1-Eya2 inh
Cc1ccc(-c2n[nH]c(=S)n2-c2ccccc2)cc1,1.26µM*,2.5%,20µM*,10.0%,-5.8,-1.9
Cc1nc2c(c(N3CCOCC3)n1)OCC(=O)N2,13.5%,46.7%,3.0%,-5.5%,4.8,-0.7
C[N+]1=C2CCCCCN2C(O)(c2ccccc2)C1 (configuration not stated),31.6µM*,10.9%,44.7µM*,-2.5%,8.1,3.9
CCc1n[nH]c(=S)n1/N=C/c1c(C)nn(-c2ccccc2)c1Cl,1.78µM*,35.3%,u,-4.4%,0.8,-9.8
O=C(Cc1ccccc1)c1ccccn1,x,-19.9%,3.55µM*,x,-5.3,-78.4*
Cc1cc(C=C2C(=O)N(C)C(=S)N(C)C2=O)c(C)n1C1CCCCC1,35.5µM*,7.0%,-35.5%,u,1.3,-7.3
Cc1ccccc1-n1nc(C)c2c1NC(=O)CSC2c1ccc(Cl)cc1 (configuration not stated),12.6µM*,-10.1%,-30.5%,u,x,x
CC(C)(O)[C@@H]1C2OC(=O)[C@@H]1[C@]1(O)C[C@H]3O[C@]34C(=O)O[C@H]2[C@]14C (tested in a mixture with another compound),13.6%[59 µM],x,x,x,x,x
NC(N)=NCCCCCCCCCCN=C(N)N,-0.6%[59 µM],x,x,x,x,x
COc1ccc2c3c1OC1C(O)C=CC4C(C2)[N+](C)(C)CCC341 (configuration not stated),7.94µM*,u,15.8µM*,22.4µM*,x,-0.1
CN(CC(=O)Nc1ccc(N2CCOCC2)cc1)CC(=O)Nc1cccc(C#N)c1,u,-3.8%,-28.9%,u,1.6,6.6
O=C1NCCOC(=O)[C@@H](Cc2ccc(F)cc2)CC/C=C/C[C@H]1CC(=O)N(CCO)Cc1ccccc1,x,39.0%,-13.7%,x,1.7,-2.3
C[C@@]12CC[C@H]3[C@@H](CC[C@@H]4C[C@H]5S[C@H]5C[C@]43C)[C@H]1CC[C@H]2O,4.7%[21.5 µM],x,x,x,x,x
C=C1C(O)C2OC3(CCC(/C=C/C(C)C4CC(C)=CC5(OC(CC(C)(O)C(=O)O)CCC5O)O4)O3)CCC2OC1C(O)CC(C)C1OC2(CCCCO2)CCC1C (configuration not stated),27.0%[2.33 µM],x,x,x,x,x
CC(=O)NC(Cc1ccc(N(CCCl)CCCl)cc1)C(=O)NC(C(=O)O)C(C)C (configuration not stated),-48.0%,20.5%,1.4%,-38.3%,6.0,-1.0
OCc1cnc[nH]1,11.9µM*!,9.7%,u,-24.3%,5.5,2.1
CN1CCC(O)(c2cccs2)C(C(=O)c2cccs2)C1 (configuration not stated),25.1µM*,6.2%,-17.6%,-17.8%,-4.2,3.4
c1cc2c(cc1CN1CCNCC1)OCO2,-27.3%,23.3%,-12.0%,-13.1%,1.7,0.2
O=C(Nc1ccc2nc(SCC(=O)N3CCCc4ccccc43)sc2c1)c1ccccc1F,4.8%[59 µM],43.5%,-11.3%,-13.5%,x,x
OC(COCc1ccc(Cl)cc1)CN1CC=C(c2ccccc2)CC1 (configuration not stated),u,u,1.12µM*!,50.1µM*,-16.8,-2.5
COc1ccc(NC(=O)N2C[C@@H]3C[C@@H](C2)c2cccc(=O)n2C3)c(OC)c1,3.55µM*,35.1%,-8.2%,-1.2%,-1.5,0.8
COc1ccc(-n2c(/C=C/c3ccc(O)c(OC)c3)nc3ccccc3c2=O)cc1,x,77.9%,-6.0%,-13.0%,x,-1.5
COc1ccc(CC(C)NC2CCCCCC2)cc1 (configuration not stated),-25.5%,22.6%,-8.3%,-6.9%,5.7,4.3
O=C1NC(=O)N(c2ccccc2)C(=O)/C1=C\c1ccccc1[N+](=O)[O-],28.2µM*,11.9%,-8.7%,-7.8%,-0.9,-0.6
COc1ccc(CC2c3cc(OC)c(OC)cc3CCN2C)cc1O (configuration not stated),19.6%,30.1%,0.0%,2.7%,9.1,0.5
SMILES,G9a block,HP1b chromo inh,JMJD2A Tudor,BAZ2B block,CtBP-E1A inh,Six1-Eya2 inh
C=CC1CN2CCC1CC2C(OC(=O)OCC)c1ccnc2ccc(OC)cc12 (configuration not stated),-24.3%[2.33 µM],x,x,x,x,x
COc1ccccc1N1CCN(Cc2ccc3c(c2)OCO3)CC1,x,u,20µM*,x,-1.4,-22.6
CC(=O)C1CCC2C3CCC4=CC(=O)CC[C@@]4(C)C3CC[C@]12C (some centres not stated),-20.9%[2.33 µM],x,x,x,x,x
O=c1c2ccccc2nc2n1CCS2(=O)=O,u,60.1%,-17.2%,-15.1%,6.2,2.8
O=c1[nH]c(=S)n(-c2cccc(Cl)c2)c(O)c1/C=N/N1CCOCC1,u,46.2%,-20.3%,-24.1%,x,-2.0
Cc1ccccc1N1CCN(S(=O)(=O)c2nnc(NC(=O)c3ccc(Cl)cc3)s2)CC1,u,-16.0%,u,u,x,x
CCOc1cc(/C=C(\C#N)C(=O)NCC2CCCO2)ccc1OCC(N)=O (configuration not stated),50.1µM*,-16.4%,-24.1%,-11.1%,-15.9,-7.3
N#CC(C#N)=NNc1ccc([N+](=O)[O-])cc1,31.6µM*,u,u,39.8µM*,-11.9,-18.9
Oc1c(Cl)c(Cl)c(Cl)c(Cl)c1Cl,x,-7.0%,56.2µM*,x,-10.1,-2.1
O=[N+]([O-])c1ccccc1,27.8%[59 µM],x,x,x,x,x
O=C1NCCOC(=O)[C@H](Cc2ccc(F)cc2)CC/C=C/C[C@@H]1CC(=O)N(CCO)Cc1ccccc1,x,43.6%,-10.7%,x,2.2,8.3
C[C@]12CC[C@@H]3c4ccc(O)c(O)c4CC[C@H]3[C@@H]1CC[C@@H]2O,u,15.8µM*,8.91µM*,56.2µM*,-5.9,-4.1
CCOC(=O)C1CCN(/C=C2/C(=O)NC(=O)N(c3ccc(OCC)cc3)C2=O)CC1,u,40.9%,-17.4%,-3.4%,7.7,1.5
NCc1cccnc1,2.0%[12.7 µM],x,x,x,x,x
Cc1ccc(-c2nnc(C)c(N3CCCC3)n2)cc1,6.4%,50.7%,16.5%,-0.3%,-1.6,-0.1
C/C(O)=C1\C(=O)[C@@H]2[C@H]3c4c[nH]c5cccc(c45)C[C@H]3C(C)(C)N2C1=O,25.1µM*!,x,x,x,x,x
CC1CCN(CC(=O)c2ccccc2Cl)CC1,u,12.2%,u,-9.0%,0.0,11.5
c1ccc(Nc2ccc(Nc3ccccc3)cc2)cc1,9.8%[0.501 µM],u,20µM*,28.2µM*,u,-3.8
O=[N+]([O-])c1cccc(CN2CCN(Cc3ccc(Cl)cc3)CC2)c1,3.55µM*,u,0.794µM*,20µM*,-10.5,-24.5
